Several values for one entry are separate records, joined by “and”; a condition that tells them apart may be missing. Identical values can stand only once. Values without a mark were called inactive. Records with an inconclusive call do not appear. Where a call stands in place of a potency, no number is given. Activity calls are given as the source filed them. Calls follow the shape of the dose curve; as a rule, active = well fitted curve in the direction sought with a large enough effect in the repeat runs; inconclusive = weak or mixed curves; inactive = no such curve, though single readings can be large; an effect the other way counts as inactive or inconclusive.
Key:
[1] = Human pregnane X receptor (PXR) small molecule agonists, qHTS cell viability counter screen (AID 1346977); also: nearly all actives have a fitted effect of over 50% in size
In short: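 Measures live-cell protease fluorescence (CellTiter-Fluor) in PXR-Luc HepG2 cells treated 24hr with compounds at 37C. Cells had 5hr to attach before pin transfer of DMSO solutions.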

[2] = Caspase-3/7 induction in HepG2 cells by small molecules, qHTS assay (AID 1346978); also: nearly all actives have a fitted effect of over 15% in size; also: potency is read from the fitted curve at half-maximal effect
In short: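 Wild-type HepG2 cells, 2,000/well, settled 5 hr at 37 C and 5% CO2, then compound-treated for 17 hr; caspase-3/7 activity read by luminescent Caspase-Glo 3/7 after 30 min at room temperature.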

[3] = Caspase-3/7 induction in CHO-K1 cells by small molecules, qHTS cell viability counter screen (AID 1346979); also: nearly all actives have a fitted effect of over 35% in size
In short: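 In the same wells as the caspase read, viability of compound-treated wild-type CHO-K1 cells was assessed using CellTiter-Fluor, added after 16hr at 37C and measured by fluorescence following 1hr further incubation.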

[4] = Caspase-3/7 induction in CHO-K1 cells by small molecules, qHTS assay (AID 1346980); also: nearly all actives have a fitted effect of over 15% in size
In short: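 Wild-type CHO-K1 cells exposed to compounds for 17hr at 37 C, 5% CO2. Caspase-3/7 activity then measured by Caspase-Glo 3/7 luminescence after 30min at room temperature.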

[5] = Caspase-3/7 induction in HepG2 cells by small molecules, qHTS cell viability counter screen (AID 1346981); also: series mostly up to about 92 µM; nearly all actives have a fitted effect of over 30% in size
In short: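 Cell viability is measured as a cytotoxicity counter screen alongside the Caspase-Glo 3/7 readout in identical wells. Wild-type HepG2 cells are treated with test compounds for 16 hr at 37 C before CellTiter-Fluor addition and a 1-hr incubation.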

[6] = biological target: Nuclear receptor subfamily 1 group I member 2 (Homo sapiens) (UniProt O75469); assay: Human pregnane X receptor (PXR) small molecule agonists, qHTS assay (AID 1346982); also: nearly all actives have a fitted effect of over 35% in size; also: potency is read from the fitted curve at half-maximal effect
Nuclear receptor subfamily 1 group I member 2 (Homo sapiens), sequence (O75469 whole entry, looked up): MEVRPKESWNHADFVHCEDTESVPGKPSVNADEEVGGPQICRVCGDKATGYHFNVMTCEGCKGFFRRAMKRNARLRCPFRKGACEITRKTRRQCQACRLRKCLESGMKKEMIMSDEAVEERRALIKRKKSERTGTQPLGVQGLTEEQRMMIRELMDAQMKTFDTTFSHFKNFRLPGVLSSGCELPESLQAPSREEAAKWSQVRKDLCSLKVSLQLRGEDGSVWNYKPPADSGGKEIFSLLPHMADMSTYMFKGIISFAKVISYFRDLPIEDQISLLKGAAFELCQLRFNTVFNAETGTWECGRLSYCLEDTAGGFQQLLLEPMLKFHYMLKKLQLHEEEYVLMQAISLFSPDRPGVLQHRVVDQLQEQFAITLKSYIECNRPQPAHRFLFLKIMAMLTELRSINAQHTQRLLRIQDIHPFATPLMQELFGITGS
In short: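 Cells: HepG2 stably carrying PXR-Luc. Medium held 5% charcoal-stripped FBS. Compounds in DMSO added after 5 hr plating, incubated 24 hr, then luminescence quantified with ONE-Glo.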

[7] = biological target: Cytochrome P450 2D6 (Homo sapiens) (UniProt P10635); assay: Cytochrome P450 Family 2 Subfamily D Member 6 (CYP2D6) small molecule antagonists: luciferase reporter qHTS assay (AID 1671196); also: nearly all actives have a fitted effect of over 50% in size; also: potency is read from the fitted curve at half-maximal effect
Cytochrome P450 2D6 (Homo sapiens), sequence (P10635 whole entry, looked up): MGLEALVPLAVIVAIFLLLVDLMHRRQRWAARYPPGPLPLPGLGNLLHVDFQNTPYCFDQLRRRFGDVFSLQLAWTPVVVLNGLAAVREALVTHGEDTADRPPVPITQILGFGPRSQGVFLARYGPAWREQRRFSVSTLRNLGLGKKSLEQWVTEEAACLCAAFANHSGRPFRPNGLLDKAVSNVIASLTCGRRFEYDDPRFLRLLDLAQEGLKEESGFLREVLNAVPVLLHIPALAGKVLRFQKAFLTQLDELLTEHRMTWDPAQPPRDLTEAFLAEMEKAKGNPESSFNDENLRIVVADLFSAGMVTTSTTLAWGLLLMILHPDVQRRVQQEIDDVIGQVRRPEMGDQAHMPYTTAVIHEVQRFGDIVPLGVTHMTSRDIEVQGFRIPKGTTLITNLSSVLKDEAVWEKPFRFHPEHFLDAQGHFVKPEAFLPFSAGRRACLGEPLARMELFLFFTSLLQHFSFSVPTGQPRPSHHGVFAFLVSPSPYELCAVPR
In short: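 Enzyme and proluciferin substrate were first combined with test chemical for 10 min at room temperature. Adding NADPH regeneration solution started a 1 h reaction, stopped with luciferin detection reagent and read by luminescence 20 min later.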

[8] = biological target: Cytochrome P450 2C9 (Homo sapiens) (UniProt P11712); assay: Cytochrome P450 Family 2 Subfamily C Member 9 (CYP2C9) small molecule antagonists: luciferase reporter qHTS assay (AID 1671198); also: nearly all actives have a fitted effect of over 50% in size; also: potency is read from the fitted curve at half-maximal effect
Cytochrome P450 2C9 (Homo sapiens), sequence (P11712 whole entry, looked up): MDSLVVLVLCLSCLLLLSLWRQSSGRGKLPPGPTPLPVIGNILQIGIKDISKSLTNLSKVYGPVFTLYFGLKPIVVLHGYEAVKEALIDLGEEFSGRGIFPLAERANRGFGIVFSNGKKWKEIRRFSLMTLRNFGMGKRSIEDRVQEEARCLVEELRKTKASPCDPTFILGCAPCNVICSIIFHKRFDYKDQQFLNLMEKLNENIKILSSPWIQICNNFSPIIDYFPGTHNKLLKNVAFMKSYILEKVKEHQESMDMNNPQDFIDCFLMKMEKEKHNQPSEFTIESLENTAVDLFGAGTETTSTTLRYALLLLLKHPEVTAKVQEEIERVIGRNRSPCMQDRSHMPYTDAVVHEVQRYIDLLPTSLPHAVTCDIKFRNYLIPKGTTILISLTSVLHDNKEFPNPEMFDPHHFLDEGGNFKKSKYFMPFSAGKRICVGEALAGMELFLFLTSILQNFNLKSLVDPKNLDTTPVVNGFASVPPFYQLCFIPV
In short: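 P450-Glo proluciferin substrate with CYP2C9 enzyme; 10 min RT preincubation, then NADPH regeneration 1 h at 37C; luciferin detection reagent 20 min RT, luminescence in relative luminescence units.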

[9] = biological target: Voltage-gated inwardly rectifying potassium channel KCNH2 (Homo sapiens) (UniProt Q12809); assay: Human Ether-a-go-go-Related Gene (hERG) channel small molecule antagonists: fluorescence cell-based qHTS assay (AID 1671200);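 also: hERG-expressing U2OS cells given a thallium stimulus after FluxOR II dye loading; series mostly up to about 77 µM; nearly all actives have a fitted effect of over 50% in size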
Voltage-gated inwardly rectifying potassium channel KCNH2 (Homo sapiens), sequence (Q12809 whole entry, looked up): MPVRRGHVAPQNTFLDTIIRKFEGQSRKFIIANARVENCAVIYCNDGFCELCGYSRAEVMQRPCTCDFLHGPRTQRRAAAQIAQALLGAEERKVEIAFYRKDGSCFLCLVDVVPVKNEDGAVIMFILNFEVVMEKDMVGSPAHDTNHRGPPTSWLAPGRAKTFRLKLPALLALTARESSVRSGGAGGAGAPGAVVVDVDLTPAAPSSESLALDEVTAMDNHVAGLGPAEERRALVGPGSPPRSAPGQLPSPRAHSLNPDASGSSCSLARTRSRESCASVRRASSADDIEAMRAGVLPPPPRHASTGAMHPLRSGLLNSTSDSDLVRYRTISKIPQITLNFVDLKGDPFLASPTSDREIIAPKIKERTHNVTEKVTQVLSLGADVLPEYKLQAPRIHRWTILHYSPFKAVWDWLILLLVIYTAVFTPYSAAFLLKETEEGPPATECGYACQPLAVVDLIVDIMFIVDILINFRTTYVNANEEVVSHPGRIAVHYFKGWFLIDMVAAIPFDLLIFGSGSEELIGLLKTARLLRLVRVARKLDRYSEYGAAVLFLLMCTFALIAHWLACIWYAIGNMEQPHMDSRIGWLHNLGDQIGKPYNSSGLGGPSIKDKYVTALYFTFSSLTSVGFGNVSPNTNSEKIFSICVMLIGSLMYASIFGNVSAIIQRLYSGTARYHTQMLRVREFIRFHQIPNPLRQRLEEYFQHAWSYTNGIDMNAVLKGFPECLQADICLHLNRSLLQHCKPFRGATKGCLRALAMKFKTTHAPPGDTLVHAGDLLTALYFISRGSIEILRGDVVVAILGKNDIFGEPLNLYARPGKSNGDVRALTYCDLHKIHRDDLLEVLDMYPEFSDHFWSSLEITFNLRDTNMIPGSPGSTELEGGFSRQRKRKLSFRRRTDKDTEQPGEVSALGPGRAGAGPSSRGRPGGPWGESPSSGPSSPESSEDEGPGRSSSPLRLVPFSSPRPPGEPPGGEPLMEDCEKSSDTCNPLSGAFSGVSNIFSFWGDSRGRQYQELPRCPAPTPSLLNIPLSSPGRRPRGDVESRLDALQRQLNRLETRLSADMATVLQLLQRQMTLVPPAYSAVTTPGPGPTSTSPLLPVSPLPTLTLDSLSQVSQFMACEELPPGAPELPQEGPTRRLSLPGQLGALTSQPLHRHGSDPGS
In short: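 Quantitative HTS in hERG-U2OS cells: thallium entry through the channel reports activity, read as continuous 480/540 nm fluorescence over 2 min after stimulus addition.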

[10] = biological target: Cytochrome P450 3A4 (Homo sapiens) (UniProt P08684); assay: Cytochrome P450 Family 3 Subfamily A Member 4 (CYP3A4) small molecule antagonists: luciferase reporter qHTS assay (AID 1671201); also: nearly all actives have a fitted effect of over 50% in size; also: potency is read from the fitted curve at half-maximal effect
Cytochrome P450 3A4 (Homo sapiens), sequence (P08684 whole entry, looked up): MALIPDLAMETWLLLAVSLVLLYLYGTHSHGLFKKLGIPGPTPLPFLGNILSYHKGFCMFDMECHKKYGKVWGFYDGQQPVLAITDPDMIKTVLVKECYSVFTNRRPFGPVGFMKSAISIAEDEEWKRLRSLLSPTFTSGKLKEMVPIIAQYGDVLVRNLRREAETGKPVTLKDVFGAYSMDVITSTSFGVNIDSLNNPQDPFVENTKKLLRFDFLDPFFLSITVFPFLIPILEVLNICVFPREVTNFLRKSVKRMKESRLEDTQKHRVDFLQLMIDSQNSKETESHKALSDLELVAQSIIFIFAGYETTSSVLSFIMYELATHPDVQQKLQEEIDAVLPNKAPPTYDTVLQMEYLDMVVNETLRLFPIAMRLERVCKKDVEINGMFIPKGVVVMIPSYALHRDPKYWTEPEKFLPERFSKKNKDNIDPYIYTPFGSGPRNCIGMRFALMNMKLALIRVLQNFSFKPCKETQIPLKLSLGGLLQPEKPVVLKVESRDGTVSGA
In short: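 Inhibition of CYP3A4 is measured as loss of light: the enzyme converts a proluciferin substrate to luciferin, detected luminescently. Reaction ran 1 h at room temperature with NADPH regeneration after a 10 min compound preincubation.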

[11] = biological target: Nuclear receptor subfamily 1 group I member 2 (Homo sapiens) (UniProt O75469); assay: CYP3A4 induction through human pregnane X receptor (PXR) by small molecules, qHTS assay (AID 1346984); also: nearly all actives have a fitted effect of over 40% in size; also: potency is read from the fitted curve at half-maximal effect
In short: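 Quantitative HTS in DPX-2 cells, i.e. HepG2 transfected with PXR response element and CYP3A4-promoter luciferase. Compounds in DMSO incubated 24hr at 37C; then P450-Glo CYP3A4 substrate, 3uM final, 3hr; One-Glo luminescence.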

[12] = biological target: Nuclear receptor subfamily 1 group I member 2 (Homo sapiens) (UniProt O75469); assay: Human pregnane X receptor (PXR) activation by small molecules, qHTS assay (AID 1346985); also: nearly all actives have a fitted effect of over 40% in size; also: potency is read from the fitted curve at half-maximal effect
In short: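 DPX-2 cells (HepG2 co-transfected with a PXR response element and a CYP3A4-promoter luciferase construct) were seeded at 2,000 per well, rested 5 hr at 37C, then exposed to DMSO-dissolved compounds for 24 hr. Activation was read as luciferase luminescence.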

[13] = biological target: Cytochrome P450 1A2 (Homo sapiens) (UniProt P05177); assay: Cytochrome P450 Family 1 Subfamily A Member 2 (CYP1A2) small molecule antagonists: luciferase reporter qHTS assay (AID 1671199); also: nearly all actives have a fitted effect of over 50% in size; also: potency is read from the fitted curve at half-maximal effect
Cytochrome P450 1A2 (Homo sapiens), sequence (P05177 whole entry, looked up): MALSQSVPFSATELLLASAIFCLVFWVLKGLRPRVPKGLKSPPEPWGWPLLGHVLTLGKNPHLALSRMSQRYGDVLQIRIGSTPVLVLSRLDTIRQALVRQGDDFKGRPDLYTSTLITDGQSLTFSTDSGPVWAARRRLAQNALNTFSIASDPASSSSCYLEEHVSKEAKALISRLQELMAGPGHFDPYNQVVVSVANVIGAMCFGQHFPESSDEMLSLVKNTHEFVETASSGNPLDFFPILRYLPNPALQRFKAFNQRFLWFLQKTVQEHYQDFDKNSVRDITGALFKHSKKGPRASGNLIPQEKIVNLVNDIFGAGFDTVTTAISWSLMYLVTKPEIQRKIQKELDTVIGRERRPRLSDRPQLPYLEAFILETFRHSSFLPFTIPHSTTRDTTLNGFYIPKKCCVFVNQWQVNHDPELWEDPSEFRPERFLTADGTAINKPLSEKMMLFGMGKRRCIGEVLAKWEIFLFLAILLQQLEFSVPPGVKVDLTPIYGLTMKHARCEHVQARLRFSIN
In short: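 Compounds were incubated with CYP1A2 and a luminogenic proluciferin substrate for 10 min at room temperature before the reaction was started with NADPH regeneration solution. After 1 h, detection reagent was added and light output, proportional to CYP activity, was recorded.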

[14] = biological target: Cytochrome P450 2C19 (Homo sapiens) (UniProt P33261); assay: Cytochrome P450 Family 2 Subfamily C Member 19 (CYP2C19) small molecule antagonists: luciferase reporter qHTS assay (AID 1671197); also: nearly all actives have a fitted effect of over 65% in size; also: potency is read from the fitted curve at half-maximal effect
Cytochrome P450 2C19 (Homo sapiens), sequence (P33261 whole entry, looked up): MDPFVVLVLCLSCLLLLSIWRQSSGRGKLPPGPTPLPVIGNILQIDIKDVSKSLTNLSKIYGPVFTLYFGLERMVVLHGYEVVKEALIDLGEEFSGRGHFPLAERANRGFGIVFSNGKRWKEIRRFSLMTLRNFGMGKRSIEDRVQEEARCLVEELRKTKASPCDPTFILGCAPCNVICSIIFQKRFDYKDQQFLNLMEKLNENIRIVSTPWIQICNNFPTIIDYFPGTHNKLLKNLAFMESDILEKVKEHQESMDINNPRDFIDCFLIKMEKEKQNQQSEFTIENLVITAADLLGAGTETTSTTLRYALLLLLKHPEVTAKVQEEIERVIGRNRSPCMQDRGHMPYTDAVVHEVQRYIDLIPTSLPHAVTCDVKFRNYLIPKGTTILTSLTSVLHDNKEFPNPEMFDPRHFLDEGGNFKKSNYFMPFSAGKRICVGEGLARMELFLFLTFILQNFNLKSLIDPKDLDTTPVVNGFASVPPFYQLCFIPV
In short: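 First, compounds are pinned into enzyme-substrate mix and held 10 min at room temperature. Second, NADPH regeneration solution is added and plates incubate 1 h at 37C. Third, detection reagent is added and luminescence read after 20 min.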

[15] = biological target: Nuclear receptor subfamily 1 group I member 2 (Rattus norvegicus) (UniProt Q9R1A7); assay: Rat pregnane X receptor (rPXR) activation by small molecules, qHTS assay (AID 1346983); conditions: rPXR luciferase reporter cells, One-Glo luminescence, 24 h; max activation: active compounds read high; also: potency is read from the fitted curve at half-maximal effect; nearly all actives have a fitted effect of over 20% in size
Nuclear receptor subfamily 1 group I member 2 (Rattus norvegicus), sequence (Q9R1A7 whole entry, looked up): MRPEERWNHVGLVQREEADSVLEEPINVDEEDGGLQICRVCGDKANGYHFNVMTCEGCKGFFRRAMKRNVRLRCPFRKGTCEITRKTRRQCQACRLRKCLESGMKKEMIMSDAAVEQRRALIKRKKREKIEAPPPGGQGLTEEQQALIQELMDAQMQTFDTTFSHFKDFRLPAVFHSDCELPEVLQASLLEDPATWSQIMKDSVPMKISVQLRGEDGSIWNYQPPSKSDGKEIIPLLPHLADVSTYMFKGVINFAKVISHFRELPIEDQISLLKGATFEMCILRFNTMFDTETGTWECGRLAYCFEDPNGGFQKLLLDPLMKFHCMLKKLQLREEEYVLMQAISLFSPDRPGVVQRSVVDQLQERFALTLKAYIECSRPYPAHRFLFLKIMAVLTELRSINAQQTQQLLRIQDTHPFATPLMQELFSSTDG
In short: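 Cell-based rPXR activation assay: rPXR cells, 2,000 per well, rested 5hr at 37 C, then exposed to compounds in DMSO for 24 hr at 37 C. Luciferase activity read by One-Glo luminescence after 30 min at room temperature.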

Compound | Potency [1] | Potency [2] | Potency [3] | outcome [4] | Potency [5] | Potency [6] | Potency [7] | Potency [8] | Potency [9] | Potency [10] | Potency [11] | Potency [12] | Potency [13] | Potency [14] | Potency [15]
CC(C)C(=O)O | inactive | inactive | inactive | inactive | inactive | inactive | inactive | inactive | inactive | inactive | – | – | – | – | –
CO/N=C1\CN(c2nc3c(cc2F)c(=O)c(C(=O)O)cn3C2CC2)CC1CN (configuration not stated) | inactive | inactive | – | inactive | inactive | inactive | inactive | inactive | – | – | inactive | inactive | inactive | – | –
CN1CCCN=C1/C=C/c1cccs1 | inactive | inactive | inactive | inactive | inactive | – | – | – | inactive | – | – | – | – | – | –
N#C[C@@H]1C[C@@H]2C[C@@H]2N1C(=O)[C@@H](N)C12CC3CC(CC(O)(C3)C1)C2 | inactive | inactive | inactive | inactive | inactive | inactive | – | inactive | – | inactive | – | – | inactive | inactive | –
CC(C)CCCCCCOC(=O)CCCCC(=O)OCCCCCCC(C)C | inactive | inactive | inactive | inactive | inactive | inactive | – | – | inactive | inactive | – | – | 35.6 µM (active) | inactive | –
CCCc1c(OCCCOc2ccc(OCC(=O)O)cc2)ccc(C(C)=O)c1O | inactive | inactive | – | inactive | inactive | – | inactive | 8.94 µM (active) | inactive | – | – | – | – | – | –
CCCCCCCCCOC(C)=O | inactive | inactive | inactive | inactive | inactive | inactive | inactive | inactive | inactive | inactive | – | – | – | – | –
CCCCCCCC/C=C\CCCCCCCC(=O)OC | inactive | inactive | inactive | inactive | inactive | inactive | – | inactive | inactive | inactive | – | – | 31.8 µM (active) | inactive | –
CCCCC(=O)O[C@]1(C(=O)CO)[C@@H](C)C[C@H]2[C@@H]3CCC4=CC(=O)C=C[C@]4(C)[C@@]3(F)[C@@H](O)C[C@@]21C | inactive | inactive | – | inactive | – | 34.4 µM (active) | 35.6 µM (active) | 35.6 µM (active) | inactive | – | – | – | – | 79.6 µM (active) | –
Oc1cc(O)c(Cl)cc1Cl | inactive | inactive | inactive | inactive | inactive | inactive | – | 40.9 µM (active) | inactive | 36.5 µM (active) | – | – | – | – | –
Cc1ccccc1N1C(=O)c2cc(S(N)(=O)=O)c(Cl)cc2NC1C (configuration not stated) | inactive | inactive | inactive | inactive | inactive | 5.31 µM (active) | – | – | inactive | – | – | – | inactive | inactive | –
NC(=O)Nc1ccc(Cl)cc1 | inactive | inactive | inactive | inactive | inactive | inactive | – | – | inactive | inactive | – | – | 31.6 µM (active) | – | –
CC(=O)OCC(=O)[C@@]12OC(C)(C)O[C@@H]1C[C@H]1[C@@H]3C[C@H](F)C4=CC(=O)C=C[C@]4(C)[C@@]3(F)[C@@H](O)C[C@@]12C | inactive | inactive | – | inactive | inactive | – | – | – | inactive | – | – | – | – | – | –
Cc1oncc1C(=O)Nc1ccc(C(F)(F)F)cc1 | – | inactive | inactive | inactive | inactive | 12.2 µM (active) and 1.5 µM (active) | 31.7 µM (active) | 25.2 µM (active) and 15.5 µM (active) | inactive | – | inactive | 0.708 µM (active) | 1.59 µM (active) and 911 nM (active) | 8.94 µM (active) and 8.71 µM (active) | –
CC(=O)CC(c1ccc([N+](=O)[O-])cc1)c1c(O)c2ccccc2oc1=O (configuration not stated) | inactive | inactive | – | inactive | inactive | inactive | 38.9 µM (active) | 2.45 µM (active) | inactive | inactive | inactive | inactive | inactive | 8.71 µM (active) | –
CCCCOC(=O)CCS | inactive | inactive | inactive | inactive | inactive | inactive | – | 63.3 µM (active) | inactive | – | – | – | – | – | –
CCCOCCOCCO | – | inactive | inactive | inactive | inactive | inactive | – | inactive | inactive | – | – | – | inactive | – | –
COCc1c(C(C)C)nc(C(C)C)c(/C=C/[C@@H](O)C[C@@H](O)CC(=O)O)c1-c1ccc(F)cc1 | inactive | 2.11 µM (active) and 958 nM (active) | – | inactive | – | 15 µM (active) and 10.8 µM (active) | inactive | 35.2 µM (active) | inactive | – | 3.16 µM (active) | 3.55 µM (active) | – | inactive | 11.2 µM (active)
COc1ccc([C@@H]2Sc3ccccc3NC(=O)[C@@H]2O)cc1 | inactive | inactive | inactive | inactive | inactive | inactive | – | 17.4 µM (active) | inactive | inactive | – | – | – | 21.9 µM (active) | –
Nc1ccc(S(=O)(=O)O)c(N)c1 | inactive | inactive | inactive | inactive | inactive | inactive | – | inactive | inactive | inactive | – | – | 22.4 µM (active) | 31.7 µM (active) | –

Source: PubChem BioAssay (Tox21)
